# Several values for one entry are separate records, joined by “and”; a condition that tells them apart may be missing. Equal values may be shown once. In all, about 75,000 compounds went through this assay and about 5,700 (7.6%) were called active. Roughly 7% stayed inconclusive and do not appear here. The rule behind the calls is not given here. Only a selection was taken, and actives are over-represented in it overall.
# Target: T1, 3-hydroxyacyl-CoA dehydrogenase type-2 (Homo sapiens) (UniProt Q99714)
# T1 sequence (whole entry): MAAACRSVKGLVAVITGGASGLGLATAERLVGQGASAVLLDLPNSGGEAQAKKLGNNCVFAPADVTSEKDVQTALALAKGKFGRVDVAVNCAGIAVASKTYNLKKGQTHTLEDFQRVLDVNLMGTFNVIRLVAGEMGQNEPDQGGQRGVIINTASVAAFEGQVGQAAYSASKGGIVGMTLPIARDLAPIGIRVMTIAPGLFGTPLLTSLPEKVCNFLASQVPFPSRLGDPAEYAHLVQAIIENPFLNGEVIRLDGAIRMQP
# Assay: qHTS Assay for Inhibitors of HSD17B4, hydroxysteroid (17-beta) dehydrogenase 4.
# Type: functional
row,Compound,Potency
1,Cc1c(OCC(=O)OC(C)C)ccc2c3c(c(=O)oc12)CCC3,inactive
2,O=C(O)c1cc(-c2ccc(F)cc2F)ccc1O,31.6 µM (active) and 12.6 µM (active)

# — ChEMBL document CHEMBL1201862, “PubChem BioAssay data set” (2004)
